Screens (PubChem BioAssay)
Most compounds without a hit are left out; they make up all but 2.4% or so of the library.
ASK1 primary – inhibitors of human ASK1 kinase | AID 1159602 | AlphaScreen MKK6 phosphorylation by ASK1, luminescence | 22,000 tested, 0.99% active | inhibition, % at 7.44 µM | Q99683; in the data active = inhibition above about 35%
ULK1 primary – human ULK1 kinase inhibition, primary screen; O75385; AlphaScreen Atg13 phosphorylation by ULK1, luminescence; inhibition, % at 5.96 µM; 30,000 tested, 1.9% active; AID 1259251; in the data active = inhibition above about 43%
Target sequence (O75385 whole entry, looked up): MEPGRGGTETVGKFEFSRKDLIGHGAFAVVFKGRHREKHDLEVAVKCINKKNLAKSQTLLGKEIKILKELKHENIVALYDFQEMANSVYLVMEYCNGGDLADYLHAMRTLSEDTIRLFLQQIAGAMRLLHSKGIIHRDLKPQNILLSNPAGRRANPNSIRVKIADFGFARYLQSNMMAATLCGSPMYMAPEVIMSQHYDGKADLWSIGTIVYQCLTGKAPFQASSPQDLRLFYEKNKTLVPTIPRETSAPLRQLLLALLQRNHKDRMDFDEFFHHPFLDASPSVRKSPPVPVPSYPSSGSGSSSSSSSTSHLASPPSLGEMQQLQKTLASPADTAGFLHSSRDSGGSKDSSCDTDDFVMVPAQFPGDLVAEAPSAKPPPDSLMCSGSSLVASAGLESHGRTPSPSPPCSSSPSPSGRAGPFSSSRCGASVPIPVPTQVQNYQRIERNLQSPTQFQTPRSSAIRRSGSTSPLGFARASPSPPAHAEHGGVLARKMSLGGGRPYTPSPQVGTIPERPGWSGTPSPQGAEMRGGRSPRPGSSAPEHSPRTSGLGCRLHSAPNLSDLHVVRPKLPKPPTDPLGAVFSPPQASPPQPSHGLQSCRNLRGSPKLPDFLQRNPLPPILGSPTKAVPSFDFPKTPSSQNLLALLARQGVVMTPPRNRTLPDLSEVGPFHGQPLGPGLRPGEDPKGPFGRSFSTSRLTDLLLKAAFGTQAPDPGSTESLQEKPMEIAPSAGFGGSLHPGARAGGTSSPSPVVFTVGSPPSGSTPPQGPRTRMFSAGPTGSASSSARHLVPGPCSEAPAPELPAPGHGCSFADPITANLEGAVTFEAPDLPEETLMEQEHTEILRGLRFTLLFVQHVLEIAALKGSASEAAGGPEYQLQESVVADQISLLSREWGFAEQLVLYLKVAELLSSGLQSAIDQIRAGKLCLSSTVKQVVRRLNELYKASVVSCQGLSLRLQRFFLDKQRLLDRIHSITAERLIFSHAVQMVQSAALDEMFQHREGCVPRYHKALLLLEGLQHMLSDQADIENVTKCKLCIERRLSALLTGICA
TruHits interf – counter-screen for ASK1 inhibitors: AlphaScreen optical interference. IC50, µM. shares compounds with ASK1 primary. AlphaScreen TruHits beads, signal interference counterscreen. 220 tested, 20% active;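 active = IC50 of 10 µM or lower in the counterscreen; inactive = IC50 above 10 µM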;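 note: loss of AlphaScreen light from TruHits beads alone with no ASK1 enzyme present; potency of signal reduction so a low IC50 flags an assay artifact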
Hits are given with their value; . = inactive; / = no result shown; ! = not active in a repeat.

SMILES	ASK1 primary	ULK1 primary	TruHits interf
O=[N+]([O-])c1cc(/C=N/Nc2nc(Nc3ccccc3)nc(Nc3ccccc3)n2)ccc1O	/	.	/
COc1ccc(CC(=O)Nc2ncc3ccc(-c4cn[nH]c4)cc3c2C#N)cc1	.	.	/
c1ccc(CNc2ncnc3nc(Nc4cnccn4)[nH]c23)cc1	.	.	/
Cc1cc(NCc2nc3ccccc3[nH]2)nc(-c2cccc(N)c2)n1	.	.	/
CCCNC(=O)c1ccnc(N2CCOCC2)c1	.	.	/
CC(C)n1cnc2c(Nc3ccc(N4CCOCC4)cc3)nc(N3CCN(Cc4ccc5c(c4)OCO5)CC3)nc21	41	.	.
CN1CCN(CCNC(=O)c2cccc(CN(C(=O)c3nc4ccc(-c5cn[nH]c5)cc4s3)C3CC3)c2)CC1	.	53	/
CS(=O)(=O)c1ccc(-c2ccnc(Nc3ccc(C(N)C(F)(F)F)cc3)n2)cc1 (stereo unspecified)	.	.	/
Cc1cc(NCCN2CCOCC2)nc(Nc2cnccn2)n1	.	.	/
CC(C)n1c(-c2ccc(C(N)=O)cc2)nc2c(Nc3ccc(Oc4ccccc4)cc3)ncnc21	37	.	.
CC(=O)Nc1cc(-c2ccnc(N)n2)ccc1NC(=O)COc1cccc(C)c1	.	.	/
c1ccc(-c2ccnc(Nc3ccc(-c4ncno4)cc3)n2)cc1	.	.	/
CC(C)n1cnc2c(NCc3cccnc3)nc(N3CCc4ccccc4C3)nc21	.	.	/
CC(C)n1cnc2c(Nc3ccc4c(c3)OCO4)nc(Nc3ccc(N4CCOCC4)cc3)nc21	36	.	.
O=C(Nc1cccc(O)c1)/C(=C/c1ccc([N+](=O)[O-])cc1)NC(=O)c1ccccc1	/	.	/
COc1cc(Nc2nc(NCCCN3CCCC3=O)c3ncn(-c4ccccc4)c3n2)cc(OC)c1OC	.	.	/
CN(C)c1cccc(Nc2nc(Nc3ccc(N4CCOCC4)cc3)c3[nH]cnc3n2)c1	36	.	.
NC(=O)c1ccc2nc(N3CCN(c4ccccn4)CC3)sc2c1	.	.	/
Cc1cccc(Nc2ccc3c(cnn3-c3cccc(C(=O)NCCN4CCN(CC5CC5)CC4)c3)c2)c1Cl	35.8	.	.
CCN(CC)C(=O)C1CCCN(c2cc(C(=O)Nc3ccccc3)ccn2)C1 (stereo unspecified)	.	.	/
CC(=O)Nc1ccc(Nc2nc(N3CCCC3CO)nc3nc[nH]c23)cc1 (stereo unspecified)	.	.	/
COc1cc2nc(Nc3ccccc3)nc(Nc3ccc(NC(C)=O)cc3)c2cc1OC	.	.	/
COc1cc(NC(=O)c2cc(Nc3ccc(N4CCOCC4)cc3)nc3ccccc23)cc(OC)c1OC	.	.	/
COc1cc2nc(Nc3ccc(N4CCOCC4)cc3)nc(NCc3cccc(C(F)(F)F)c3)c2cc1OC	52!	.	6.2
CCCNC(=O)Cc1cn(-c2ccc(N3CCC(N4CCOCC4)CC3)nn2)c2ccccc12	.	.	/
SMILES	ASK1 primary	ULK1 primary	TruHits interf
COc1ccc(C(=O)Nc2ccc3c(C)c(C(=O)c4ccccc4)oc3c2)cc1OC	/	.	/
Fc1ccc(-c2cc(N3CCOCC3)nc(-c3ccccn3)n2)cc1	/	.	/
CC(C)n1c(-c2cccc(N)c2)nc2c(NCc3cccc(C(F)(F)F)c3)ncnc21	.	.	/
CNC(=O)c1ccccc1Nc1cc(Nc2cccnc2)ncc1C(F)(F)F	.	61	/
COc1ccc(Nc2nc(NCc3cccc(C(F)(F)F)c3)c3cc(OC)c(OC)cc3n2)cc1	.	.	/
COc1cc(Nc2nc(Nc3ncccn3)ncc2C)cc(OC)c1OC	.	.	/
CCc1nnc(-c2cc3ccccc3n2Cc2cccnc2)o1	/	.	/
c1cc(-n2cnc3c(Nc4ccc(N5CCOCC5)cc4)nc(N4CCOCC4)nc32)cs1	.	.	/
Cc1ccc(-c2ncn(-c3ccc(Nc4ncc(Cl)c(-c5ccnn5C)n4)cc3)n2)cn1	43	.	.
CC1CN(c2[nH]c(=O)n(C)c(=O)c2Cc2ccc(C#N)cc2)CC(C)O1 (stereo unspecified)	/	.	/
O=C(NCCc1ccc(O)cc1)c1ccnc(N2CCN(Cc3ccc4c(c3)OCO4)CC2)c1	.	.	/
Cc1[nH]ncc1-c1cc(F)cc(-c2ccnc(Nc3ccc(-n4cnc(C(F)(F)F)n4)cc3)n2)c1	.	.	/
Cc1nc(C)n(-c2ccc(Nc3nccc(-c4cc(F)cc(-c5ncco5)c4)n3)cc2)n1	37.7	.	.
COc1cc(NC(=O)c2cccc(-n3cc(NC(=O)Nc4c(C)cccc4Cl)cn3)c2)cc(OC)c1OC	40	.	.
O=C1OCCN1c1ccc(Nc2nccc(-c3cncc(N4CCOCC4)c3)n2)cc1	.	.	/
COc1cc2nc(Nc3cccc(N(C)C)c3)nc(NCCOc3ccccc3)c2cc1OC	40	.	/
CCn1c(=O)[nH]c2ncnc(-c3ccc(NC(=O)Nc4cccc(C(=O)NC(C)C)c4)cc3)c21	.	.	/
CC(C)CNC(=O)c1ccc2c(c1)CC(c1nc3ncc(-c4ccnc(N)n4)cc3[nH]1)CO2 (stereo unspecified)	42	.	.
Cc1nc(C)n(-c2ccc(Nc3nccc(-c4cncc(F)c4)n3)cc2)n1	.	.	/
Cc1cc(Nc2ccc(N3CCOCC3)cc2)nc(Nc2ccncc2)n1	.	.	/
Cn1c(Nc2ccc(-n3cc(CC(=O)NCc4cccc(C(F)(F)F)c4)c4ccccc43)nn2)nc2ccccc21	.	.	/
COc1cc2nc(Nc3ccc(-n4ccnc4)cc3)nc(Nc3ccc(N4CCOCC4)cc3)c2cc1OC	.	.	/
c1ccc(CCn2nc(-c3ccnc(Nc4ccc(N5CCOCC5)cc4)c3)cc2Nc2ccccc2)cc1	56	.	.
Cc1cnc(NCCCN2CCCC2=O)nc1NCc1ccccc1	.	.	/
COc1ccc(C)cc1NC(=O)Nc1cnn(-c2cccc(C(=O)Nc3cc(OC)c(OC)c(OC)c3)c2)c1	.	.	/
SMILES	ASK1 primary	ULK1 primary	TruHits interf
CC(C)NC(=O)c1cccc(NC(=O)Nc2ccc(-c3ccnc4[nH]ccc34)cc2)c1	39	.	.
O=C1c2cccc(O)c2C(=O)c2c(O)cccc21	/	.	/
O=C(NCc1nc2ccccc2[nH]1)c1ccc2nc(-c3cccs3)sc2c1	.	.	/
c1cc(Nc2ccc3nc[nH]c3c2)cc(Nc2ccc(N3CCOCC3)cc2)n1	.	.	/
Cc1cc(Nc2ccc3c(c2)OCO3)nc(Nc2ccc(N3CCOCC3)cc2)n1	73	.	.
Cc1cc(NC2CCN(Cc3ccccc3)CC2)nc(Nc2ccc(N3CCOCC3)cc2)n1	40.0	.	.
COc1ccc(CCNc2nc(N3CCN(Cc4ccc5c(c4)OCO5)CC3)nc3c2ncn3C2CCCCC2)cc1	48	.	.
COc1cc(OC)nc(Oc2ccccc2/C=N/NC(N)=S)n1	/	.	/
COc1ccc(-c2nc3c(Nc4ccc(Oc5ccccc5)cc4)ncnc3n2C(C)C)cc1	.	.	/
O=C(NCc1cccc(C(F)(F)F)c1)c1cnc(Nc2ccccc2)s1	.	.	/
CNC(=O)c1ccccc1Nc1cc(Nc2ncccn2)ncc1C(F)(F)F	.	.	/
COc1cc(NC(=O)c2cccc(-n3cc(NC(=O)Nc4ccc(-c5ccccc5)cc4)cn3)c2)cc(OC)c1OC	49	.	.
COc1ccc(CCNc2nc(Nc3ccc(N4CCOCC4)cc3)nc3c2ncn3-c2ccsc2)cc1	37.3	.	7.4
COC(=O)CCCN1C(=O)c2ccccc2C1=O	/	.	/
COc1ccc(-c2nc(C)cc(Nc3ccc(N4CCOCC4)cc3)n2)cc1	50	.	.
